Compounds without any hit were thinned out: in the full panel of roughly 79,000, 15% have a hit. Values without a mark were called inactive. Activity calls are given as the source filed them. Rule as the data show it: active = growth inhibition above about 70%; inactive = the rest.

Experiment [1] is described as follows: NCI Yeast Anticancer Drug Screen. Data for the rad50 strain (AID 155).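 Also: 0% = growth of vehicle-only cultures of the same strain.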 The note with it: S. cerevisiae rad50 strain growth inhibition; at 50.0 µM; stronger effect = higher value. The method in brief: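 Compounds were tested on a yeast strain with an engineered DNA damage repair alteration; the reported value is growth inhibition normalised to vehicle treatment.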
Experiment [2] is described as follows: NCI Yeast Anticancer Drug Screen. Data for the mec2-1 strain (AID 157). The following applies: S. cerevisiae mec2-1 strain, at 50.0 µM, stronger effect = higher value. The method in brief: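 mec2-1 yeast strain, carrying an alteration in DNA damage repair or cell cycle control, was exposed to compounds; growth inhibition was measured relative to vehicle-treated controls.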

Experiment [3] in a line: NCI Yeast Anticancer Drug Screen. Data for the sgs1 mgt1 strain (AID 161).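 Also: 0% = growth of cultures given vehicle only.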 The following applies: S. cerevisiae sgs1 mgt1 strain, at 50.0 µM, stronger effect = higher value. The method in brief: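 This yeast growth screen uses a strain with defined DNA-repair lesions; compound-treated growth is compared with vehicle-treated growth.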
Experiment [4] can be described thus: NCI Yeast Anticancer Drug Screen. Data for the cln2 rad14 strain (AID 165).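 Also: 0% = growth equal to vehicle treated cultures.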 The note with it: S. cerevisiae cln2 rad14 strain, at 50.0 µM, stronger effect = higher value. The method in brief:
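Yeast carrying cln2 and rad14 alterations (cell cycle control and DNA damage repair) were exposed to compounds. Growth inhibition was measured against vehicle-treated controls.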

A short description of experiment [5]: NCI Yeast Anticancer Drug Screen. Data for the bub3 strain (AID 167). The note with it: S. cerevisiae bub3 mutant strain, at 50.0 µM, stronger effect = higher value. Put shortly:
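Growth of a checkpoint-deficient yeast mutant is measured after compound exposure. Values represent inhibition relative to vehicle.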

Experiment [6] in a line: NCI Yeast Anticancer Drug Screen. Data for the mlh1 rad18 strain (AID 175). The note with it: S. cerevisiae mlh1 rad18 strain growth inhibition; at 50.0 µM; stronger effect = higher value. Put shortly:
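Growth inhibition of the yeast strain was measured after compound exposure and expressed relative to vehicle-treated controls. The strain carries defined defects in DNA damage repair.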

For `COc1ccc2c(C#N)cc3c4ccccc4ncc3c2c1`, the growth inhibition was 16.6% in experiment [1]; 7% in experiment [2]; -9.6% in experiment [3]; 19.1% in experiment [4]; -4.35% in experiment [5]; -10.8% in experiment [6].

For the compound `C=CCNC(=O)CC(C)(C)C`, the growth inhibition in experiment [1] was 25.6%; in experiment [2], 12.3%; in experiment [3], 0.35%; in experiment [4], 9.3%; in experiment [5], 23.9%; in experiment [6], 20.2%.

As for `CC(=O)c1c(C)c(C)c(=O)n(C/C=C(\C)CCC=C(C)C)c1O`, the growth inhibition is 98% (active) in experiment [1]; 99% (active) in experiment [2]; 98.7% (active) in experiment [3]; 97.4% (active) in experiment [4]; 98.3% (active) in experiment [5]; 98.1% (active) in experiment [6].

On to `O=C(N/C(=C\c1ccccc1[N+](=O)[O-])c1nc2ccccc2[nH]1)c1ccccc1`, for which the growth inhibition was -3.4% in experiment [1]; -1.45% in experiment [2]; 1.2% in experiment [3]; -1.15% in experiment [4]; 6.85% in experiment [5]; -1.7% in experiment [6].

Turning to `O=[N+]([O-])C1C2C=CC(C2)[C@H]1c1ccco1` (some centres not stated), the growth inhibition was -7.85% in experiment [1]; -15.2% in experiment [2]; -24.7% in experiment [3]; 20.2% in experiment [4]; -14.8% in experiment [5]; -4.95% in experiment [6].

As for `O=C(O)C(CS)NC1CC(=O)N(Cc2ccccc2)C1=O` (configuration not stated), the growth inhibition in experiment [1] was 1.95%; in experiment [2], 9.8%; in experiment [3], 18.6%; in experiment [4], -19.3%; in experiment [5] it was -1.55%; in experiment [6] it was -8.25%.

In the case of `O=C(NNc1ccccc1)/C(=C/c1ccc2c(c1)OCO2)NC(=O)c1ccccc1`, the growth inhibition in experiment [1] is 15.8%; in experiment [2], 9.5%; in experiment [3] it was -29.6%; in experiment [4] it was -6.2%; in experiment [5] it was 1.35%; in experiment [6], 4.55%.

Consider `COc1ccc2cc(OC)ccc2c1`, for which the growth inhibition in experiment [1] is 4.95%; in experiment [2] it was -14.6%; in experiment [3] it was -1.15%; in experiment [4], 22%; in experiment [5], 1.5%; in experiment [6] it was 14%.

With `CCN(CC)CCC(=O)c1cnc(-c2ccccc2)nc1C`, the growth inhibition in experiment [1] is 7.35%; in experiment [2], 35.1%; in experiment [3], 38.7%; in experiment [4], 2.5%; in experiment [5], 17.5%; in experiment [6], 20.1%.

For `CC(C)Cc1[nH]nc2c1C(=O)C(Nc1ccccc1)=CC2=O`, the growth inhibition in experiment [1] is 22.5%; in experiment [2] it was 25.3%; in experiment [3] it was 12.6%; in experiment [4], -7.65%; in experiment [5], 2.75%; in experiment [6], 23.4%.

Take `CCCCCCCCCCCCOP(=O)(O)OP(=O)(O)OCC1OC(n2ccc(N)nc2=O)CC1O` (configuration not stated): the growth inhibition in experiment [1] is 27.9%; in experiment [2], 21.5%; in experiment [3] it was 27.6%; in experiment [4], 17.1%; in experiment [5] it was 22.1%; in experiment [6] it was 18.2%.

`Cc1cccc(-c2nnc3s/c(=C\c4ccc5c(c4)OCO5)c(=O)n23)c1`: the growth inhibition is -20.1% in experiment [1]; -12.2% in experiment [2]; -1.45% in experiment [3]; 11.7% in experiment [4]; 4.35% in experiment [5]; 0.65% in experiment [6].

`C(=N\N1CCN(/N=C/c2cccc3ccccc23)CC1)/c1cccc2ccccc12`: the growth inhibition in experiment [1] was 16.2%; in experiment [2] it was 6.85%; in experiment [3], 19%; in experiment [4], 18.5%; in experiment [5], -0.65%; in experiment [6] it was 3.4%.

Turning to `COc1ccccc1Nc1nc(N)nc(N)c1N=O`, the growth inhibition in experiment [1] is 11.4%; in experiment [2], -36.1%; in experiment [3], -16.2%; in experiment [4], -27.7%; in experiment [5] it was -34.6%; in experiment [6] it was -56.1%.

For `CC1=CC2N(C=C1)C(c1cccc([N+](=O)[O-])c1)=NON2c1cc(C)ccn1` (configuration not stated), the growth inhibition in experiment [1] is 7.05%; in experiment [2], 0.95%; in experiment [3] it was 6.85%; in experiment [4], 13.6%; in experiment [5], -1%; in experiment [6], 23.9%.

In the case of `CSC1=Nc2cc3c(cc2C(=O)N2C[C@H](O)CC12)OCO3` (some centres not stated), the growth inhibition is -20.9% in experiment [1]; -25.5% in experiment [2]; -10.9% in experiment [3]; -34.2% in experiment [4]; -10.8% in experiment [5]; -6.3% in experiment [6].

Regarding `C[C@]12CCC(=O)O[C@@H]1CC[C@@H]1[C@@H]2CC[C@]2(C)[C@@H](O)CC[C@@H]12`, the growth inhibition is 20.9% in experiment [1]; 14% in experiment [2]; 42.3% in experiment [3]; 32.5% in experiment [4]; 27.2% in experiment [5]; 23.1% in experiment [6].

Take `CCCC1(C)COC(/C=C/c2ccccc2)OC1` (configuration not stated): the growth inhibition in experiment [1] is 6.85%; in experiment [2], -9.7%; in experiment [3], -8.3%; in experiment [4] it was -1.85%; in experiment [5] it was -8.2%; in experiment [6], 8.4%.

In the case of `O=S(=O)(c1ccc(N=Cc2cccs2)cc1)c1ccc(N=Cc2cccs2)cc1`, the growth inhibition in experiment [1] is -13.2%; in experiment [2] it was -22.1%; in experiment [3], -10.1%; in experiment [4] it was 10.7%; in experiment [5], 5.35%; in experiment [6] it was -13.8%.

`O=c1oc(-c2ccccc2)c(-c2ccccc2)o1`: the growth inhibition in experiment [1] is 43%; in experiment [2] it was 22.8%; in experiment [3] it was 21.9%; in experiment [4], -46.8%; in experiment [5], 45.6%; in experiment [6] it was 46.4%.

As to `Br[C@H]1CC2CCC1C2` (some centres not stated), the growth inhibition in experiment [1] is 23.1%; in experiment [2] it was -23.9%; in experiment [3], 2.9%; in experiment [4], 6.9%; in experiment [5] it was -6.1%; in experiment [6] it was 5.65%.

On to `O=C(O)/C=C/C(=O)N1Cc2cc3ccccc3nc2C1`, for which the growth inhibition is -5.75% in experiment [1]; -31.1% in experiment [2]; -45.8% in experiment [3]; -28.1% in experiment [4]; -56.2% in experiment [5]; -13.7% in experiment [6].

Take `Fc1ccc(CC(F)F)cc1`: the growth inhibition in experiment [1] was -2.55%; in experiment [2] it was -6.2%; in experiment [3] it was 14.4%; in experiment [4], 4.6%; in experiment [5], -23.6%; in experiment [6], 3.25%.

Take `Cc1ccccc1NC(=O)CC#N`: the growth inhibition in experiment [1] is 8.15%; in experiment [2] it was -12.3%; in experiment [3], 1.5%; in experiment [4], 3.85%; in experiment [5], -0.7%; in experiment [6] it was 2.2%.

`CCCCCOc1ccc(C(=O)OC)cc1`: the growth inhibition in experiment [1] was -25.9%; in experiment [2], -5.15%; in experiment [3] it was 6.2%; in experiment [4], -22.8%; in experiment [5], -0.1%; in experiment [6] it was -20%.

As to `O=c1c(F)cn2c(=O)n1CCCCCCCn1c(=O)c(F)cn(c1=O)CCCCCCC2`, the growth inhibition is 1.3% in experiment [1]; -24.4% in experiment [2]; 1.65% in experiment [3]; 0.7% in experiment [4]; -13.4% in experiment [5]; 1.55% in experiment [6].

On to `O=c1c2c(sc3ccccc13)NCN(CCc1ccccc1)C2`, for which the growth inhibition is -10.7% in experiment [1]; -4.15% in experiment [2]; 20.9% in experiment [3]; 3.2% in experiment [4]; 19.1% in experiment [5]; 12.2% in experiment [6].

`CC1=NN(C(=O)CC(=O)Nc2ccccc2C)C(=O)C1N=Nc1ccc(S(=O)(=O)c2ccc(N=NC3C(=O)N(C(=O)CC(=O)Nc4ccccc4C)N=C3C)cc2)cc1` (configuration not stated): the growth inhibition in experiment [1] was 41.6%; in experiment [2] it was 14.5%; in experiment [3], -2.25%; in experiment [4] it was 2.45%; in experiment [5], -8.75%; in experiment [6], 1.35%.

Turning to `Cc1cccc(C=NC23CC4CC(CC(C4)C2)C3)c1`, the growth inhibition in experiment [1] was -30.4%; in experiment [2], -40.5%; in experiment [3], -40.5%; in experiment [4], -30.7%; in experiment [5], -44.9%; in experiment [6], -43.3%.

`COc1cc2cnc(-c3ccncc3)c(N)c2cc1OC`: the growth inhibition in experiment [1] is -0.75%; in experiment [2] it was 8.4%; in experiment [3] it was -11.6%; in experiment [4] it was 24.6%; in experiment [5], 7.8%; in experiment [6], 7.65%.

Consider `COC(=O)C(C(=O)C(=O)Nc1ccc(C(F)(F)F)cc1[N+](=O)[O-])c1csc(-n2nc(-c3ccccc3)cc2-c2ccccc2)n1` (configuration not stated), for which the growth inhibition in experiment [1] was 19.9%; in experiment [2], 18.6%; in experiment [3] it was 42.5%; in experiment [4] it was -13.2%; in experiment [5], 23.4%; in experiment [6], 1.6%.

Take `CC(C)NC(=O)c1ccc(CBr)cc1`: the growth inhibition in experiment [1] is 0.8%; in experiment [2], 9.05%; in experiment [3], -10.1%; in experiment [4] it was 9.8%; in experiment [5] it was 10.4%; in experiment [6], 14.3%.

`COc1ccc(N=Nc2c(C)c(C#N)c(=S)n(C3OC(CO)C(O)C(O)C3O)c2C)cc1` (configuration not stated): the growth inhibition in experiment [1] was 16.1%; in experiment [2], 14.1%; in experiment [3], 46.6%; in experiment [4] it was 7.9%; in experiment [5], 28.1%; in experiment [6], 21.7%.

As to `COc1cc(OC)c(OCc2ccccc2)c(OC)c1`, the growth inhibition in experiment [1] was 12.2%; in experiment [2], 0.25%; in experiment [3] it was -0.25%; in experiment [4], 2.45%; in experiment [5], -2.5%; in experiment [6], -17.2%.

In the case of `Nc1ccc2c(c1)C(=O)N(OS(=O)(=O)c1ccccc1)C2=O`, the growth inhibition in experiment [1] is 55%; in experiment [2], 39%; in experiment [3], 41.2%; in experiment [4], 41%; in experiment [5], 35%; in experiment [6] it was 47.2%.

For `CC(=O)C1CCC(CCCC(C)C)CC1` (configuration not stated), the growth inhibition in experiment [1] is 13.9%; in experiment [2], -2.4%; in experiment [3], -2.75%; in experiment [4], -10.4%; in experiment [5], 2.4%; in experiment [6] it was 6.2%.

With `O=C(NP(=O)(O)NC(Cc1ccccc1)C(=O)O)OCc1ccccc1` (configuration not stated), the growth inhibition in experiment [1] was -7.45%; in experiment [2], -6.65%; in experiment [3], 4.1%; in experiment [4], -18.9%; in experiment [5] it was 1.8%; in experiment [6], -12.2%.
